Results on seven compounds are retold here after PubChem BioAssay (NCI).

This is part of a sample that, as a whole, favours compounds with a hit. Of some 83,000 tested, about 20% had one in any assay.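 Each cell line was grown in a 96-well plate and treated with one concentration of compound for 48 hours. Values below 10 were considered active.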 Unmarked numbers belong to inactive results. The source made the active and inactive calls.

Test systems include MOLT-4 leukemia; SR leukemia; RPMI-8226 leukemia; OVCAR-8 ovarian; OVCAR-5 ovarian; OVCAR-4 ovarian; SK-OV-3 ovarian; IGROV1 ovarian; OVCAR-3 ovarian; HS 578T breast; NCI/ADR-RES ovarian; T-47D breast; BT-549 breast; MDA-MB-435 melanoma; SW-620 colon; MCF7 breast; HCT-116 colon; HCC-2998 colon; KM12 colon.
Test in all cases: NCI-60 one-dose screen, 48 h (100 = growth as untreated, 0 = no growth, -100 = all killed)
Common to all, as to settings: 10 µM unless noted

As for `CC/C(Cc1ccccc1)=C(\c1ccc(OCCN2CCCC2)cc1)c1ccc(OC(=O)NCc2ccccc2)cc1`, the growth in the assay with MOLT-4 leukemia is 11.7%; in the assay with SR leukemia it was -28.2% (active); with RPMI-8226 leukemia, -6.25% (active); in the assay with OVCAR-8 ovarian, 62.2%; with OVCAR-5 ovarian, 75.9%; with OVCAR-4 ovarian, 59.9%. Moreover, the growth with SK-OV-3 ovarian was 91.9%; in the assay on IGROV1 ovarian it was 40%; in the assay with OVCAR-3 ovarian, 78.4%; in the assay on HS 578T breast, 69.5%; in the assay on NCI/ADR-RES ovarian, 88.1%; in the assay with T-47D breast it was 21.2%. In addition, the growth in the assay with BT-549 breast was 77.9%; with MDA-MB-435 melanoma, 53.6%; in the assay on SW-620 colon, -44.1% (active); in the assay on MCF7 breast it was -11.1% (active); in the assay with HCT-116 colon, -34.2% (active); in the assay with HCC-2998 colon, 83.1%. In addition, the growth in the assay with KM12 colon was 45.7%.

For `OCCN=Cc1c[nH]c2ccccc12`, the growth with MOLT-4 leukemia was 101%; with SR leukemia, 95.4%; in the assay with RPMI-8226 leukemia, 120%; in the assay on OVCAR-8 ovarian it was 100%; in the assay on OVCAR-5 ovarian, 91%; in the assay on OVCAR-4 ovarian it was 94%. Also, the growth in the assay with SK-OV-3 ovarian is 98.6%; in the assay on IGROV1 ovarian it was 104%; in the assay on OVCAR-3 ovarian it was 97.7%; in the assay with HS 578T breast, 97.5%; with NCI/ADR-RES ovarian, 100%; in the assay on T-47D breast, 94.5%. The growth was 107% in the assay on BT-549 breast; 103% in the assay on MDA-MB-435 melanoma; 93.3% with SW-620 colon; 93% with MCF7 breast; 96.7% in the assay on HCT-116 colon; 107% in the assay with HCC-2998 colon. Besides, the growth in the assay on KM12 colon is 102%.

As for `CCCCn1c(=O)c(C(=O)NCc2ccccc2Cl)c(O)c2ccccc21`, the growth was 58.4% in the assay with MOLT-4 leukemia; 60.4% in the assay with SR leukemia; 40.1% in the assay with RPMI-8226 leukemia; 81.1% in the assay with OVCAR-8 ovarian; 109% with OVCAR-5 ovarian; 82.4% in the assay on OVCAR-4 ovarian. Further, the growth was 80.8% with SK-OV-3 ovarian; 74.9% in the assay with IGROV1 ovarian; 78.9% with OVCAR-3 ovarian; 101% in the assay with HS 578T breast; 56.2% in the assay on NCI/ADR-RES ovarian; 85.6% with T-47D breast. The growth in the assay on BT-549 breast is 47.9%; with MDA-MB-435 melanoma, 98.5%; in the assay on SW-620 colon it was 78.8%; in the assay on MCF7 breast, 64.4%; in the assay with HCT-116 colon, 21.4%; with HCC-2998 colon, 93.4%. The growth in the assay on KM12 colon was 83.8%.

Turning to `CC12CCC3C(CCC4CC(O)CCC43C)C1CCC2=O` (stereo not drawn), the growth with MOLT-4 leukemia is 83.1%; in the assay with SR leukemia it was 86.1%; with RPMI-8226 leukemia, 100%; in the assay on OVCAR-8 ovarian it was 99.9%; in the assay on OVCAR-5 ovarian, 91.7%; in the assay on OVCAR-4 ovarian, 108%. Besides, the growth was 126% with SK-OV-3 ovarian; 38.9% in the assay with IGROV1 ovarian; 100% in the assay with OVCAR-3 ovarian; 81.9% in the assay with HS 578T breast; 163% in the assay with NCI/ADR-RES ovarian; 113% in the assay on T-47D breast. For the same compound, the growth in the assay on BT-549 breast is 113%; in the assay with MDA-MB-435 melanoma it was 97.7%; in the assay on SW-620 colon, 109%; with MCF7 breast, 116%; with HCT-116 colon it was 88.6%; in the assay on HCC-2998 colon it was 99.2%. In addition, the growth in the assay with KM12 colon was 98.9%.

Turning to `C[C@]12CCC3[C@@H](C[C@@H]4SC(Nc5ccccc5)=N[C@@]45CC(=O)CC[C@]35C)[C@@H]1CCC2=O` (stereo partly drawn), the growth in the assay with MOLT-4 leukemia is -5.8% (active); in the assay on SR leukemia it was -5.37% (active); in the assay on RPMI-8226 leukemia, -14.8% (active); in the assay on OVCAR-8 ovarian it was -5.35% (active); with OVCAR-5 ovarian, 31.2%; in the assay on OVCAR-4 ovarian it was 31.7%. For the same compound, the growth in the assay on SK-OV-3 ovarian is 56.9%; with IGROV1 ovarian it was -11.3% (active); in the assay with OVCAR-3 ovarian, -9.98% (active); in the assay with HS 578T breast, 41%; with NCI/ADR-RES ovarian, 9.86% (active); in the assay with T-47D breast, -27.4% (active). For the same compound, the growth with BT-549 breast was -19.9% (active); in the assay on MDA-MB-435 melanoma, 1.11% (active); in the assay on SW-620 colon it was -17.9% (active); in the assay on MCF7 breast, 15.4%; in the assay on HCT-116 colon, -85.5% (active); with HCC-2998 colon, -32.7% (active). Also, the growth in the assay on KM12 colon was 23.2%.

Consider `Cc1cc[c-]cc1.Fc1c[c-]c(-c2ccccn2)c(F)c1.N#CCC[PH+](CCC#N)c1ccccc1.[Pt+2]`, for which the growth was 5.29% (active) in the assay on MOLT-4 leukemia; 7.03% (active) with SR leukemia; 14.6% with RPMI-8226 leukemia; 40.7% in the assay with OVCAR-8 ovarian; 64.9% in the assay on OVCAR-5 ovarian; 42.1% with OVCAR-4 ovarian. In addition, the growth with SK-OV-3 ovarian is 108%; with IGROV1 ovarian it was 30.2%; in the assay on OVCAR-3 ovarian, 28.5%; in the assay with HS 578T breast, 40.6%; with NCI/ADR-RES ovarian, 55.3%; in the assay with T-47D breast it was 29.1%. Further, the growth is 55.7% in the assay on BT-549 breast; 30.9% with MDA-MB-435 melanoma; 6.78% (active) with SW-620 colon; 20.8% in the assay with MCF7 breast; 19.1% in the assay with HCT-116 colon; 82.4% in the assay on HCC-2998 colon. In the assay with KM12 colon, the growth was 74.1%.

On to `C[N+]1(CC#CC[N+]2(C)CCCC2)CCCC1`, for which the growth in the assay on MOLT-4 leukemia was 103%; in the assay on SR leukemia it was 96.7%; in the assay on RPMI-8226 leukemia, 109%; in the assay on OVCAR-8 ovarian, 111%; with OVCAR-5 ovarian it was 101%; in the assay on OVCAR-4 ovarian it was 105%. In addition, the growth was 98.3% with SK-OV-3 ovarian; 105% in the assay with IGROV1 ovarian; 102% in the assay on OVCAR-3 ovarian; 107% in the assay with HS 578T breast; 102% in the assay with NCI/ADR-RES ovarian; 108% in the assay on T-47D breast. Moreover, the growth in the assay on BT-549 breast was 101%; in the assay on MDA-MB-435 melanoma, 104%; with SW-620 colon, 107%; in the assay on MCF7 breast it was 95.5%; in the assay on HCT-116 colon it was 98.4%; with HCC-2998 colon, 110%. Also, the growth with KM12 colon was 102%.
